{
  "source": "PubChem BioAssay (NCATS)",
  "note": "Records with an inconclusive call do not appear. The source made the active and inactive calls. Calls come from the whole dose curve; as a rule, active = well fitted inhibition curve with a large enough effect; inconclusive = small, poorly fitted or top-dose-only effect; inactive = flat fitted curve, though single readings scatter. % is set by controls: 0 for no effect and ±100 for the full control effect; potency is the fitted concentration of half-maximal effect.",
  "data": [
    {"assay": "P-glycoprotein substrates identified in KB-8-5-11 adenocarcinoma cell line, qHTS therapeutic library screen (AID 1346987); note: nearly all actives have a fitted effect of over 65% in size", "conditions": "KB-8-5-11 (P-gp overexpressing) viability, CellTiter-Glo, 72 h; series mostly up to 44.5 µM; activity change, negative = cytotoxicity: at the top concentration", "excerpt": "The ATP-binding cassette transporters P-glycoprotein (P-gp) is known to limit brain penetration of many chemotherapy drugs. […] As such, we developed a high-throughput screen (HTS) to identify substrates of P-gp from a series of chemical libraries including the National Center for Advancing Translational Sciences Pharmaceutical Collection NPC, 2,816 compounds), testing a total of 10,804 compounds, most of which have known mechanisms of action. We used the CellTiter-Glo viability assay to test library compounds against the parental KB-3-1 human cervical adenocarcinoma cell line and the colchicine-selected sub-line KB-8-5-11 that over-expresses P-gp. KB-8-5-11 cells were also tested in the presence of a P-gp inhibitor (tariquidar) to assess reversability of transporter-mediated resistance. Of the tested compounds, a total of 90 P-gp substrates were identified including 55 newly identified P-gp substrates. Substrates were confirmed using an orthogonal killing assay against HEK-293 cells transfected with P-gp. As exemplars, we confirmed that […] (cyclin-dependent kinase inhibitor); AT9283, (Janus kinase 2/3 inhibitor); ispinesib (kinesin spindle protein inhibitor); gedatolisib (PKI-587, phosphoinositide 3-kinase/mammalian target of rampamycin inhibitor); GSK-690693 (AKT inhibitor); and KW-2478 (heat shock protein 90 inhibitor) were substrates , and direct ATPase stimulation was assessed. ABCG2 was also found to confer high levels of resistance to AT9283, GSK-690693 and gedatolisib, while ispinesib, AT7519 and KW-2478 were weaker substrates.\nThe HeLa derivative cell line, KB-3-1, and its colchicine-selected, P-gp-overexpressing subline, KB-8-5-11 were maintained in DMEM with 10% FCS and Pen/Strep with glutamine at 37 degree C in 5% CO2. For KB-8-5-11 cells, colchicine was added to the medium at a concentration of 100 ng/mL. HEK-293 cells transfected with empty vector (pcDNA) or vector containing human ABCB1 (MDR-19) or ABCG2 (R-5) have been described previously (Robey, Lin, Qiu, Chan & Bates, 2011) and were maintained in EMEM supplemented with 10% FCS, Pen/Strep and glutamine with 2 mg/ml G418 to select for the expression of the transporter. Cultures were confirmed to be free of mycoplasma infection using the MycoAlert Mycoplasma Detection Kit (Lonza, Walkersville, MD). For the screen, assay medium was identical to culture medium except for KB-8-5-11 where colchicine was excluded from the medium.\nAll cell lines were plated into 1536-well plates at 500 cells/well in 5 uL media. Compounds were then pinned in dose-response using a 1536-head pin tool (Kalypsis, San Diego, CA) and plates were incubated at 37 degree C in 5% CO2 for an additional 72 h. CellTiter-Glo reagent (Promega) was dispensed into the wells, incubated for 5 min and luminescence was read on a ViewLux instrument (Perkin-Elmer). Cytotoxic compounds were defined as those that yielded a curve class of -1.1, -1.2, -2.1, -2.2, -2.3, or -2.4, a maximum response of >50% and an AC50 of < 10 uM. Cherry-picked hits from screening analysis were tested with both the KB pair of cell lines, and the pcDNA (empty vector control) and MDR-19 (P-gp overexpressing) pair were tested, in the absence and presence of tariquidar.", "values": [
      {"smiles": "C=C1CC[C@@H]2[C@](C)(CO)[C@H](O)CC[C@@]2(C)[C@@H]1CC(O)C1=CCOC1=O", "note": "(stereo not given in full)", "outcome": "inactive"},
      {"smiles": "CCCCCCCCCCCCCCCCCC(=O)OCCO", "activity change, negative = cytotoxicity": "-16.9% (inactive)"},
      {"smiles": "CC(C)=C[C@@H]1[C@H](CO[C@@H]2O[C@H](CO)[C@@H](O)[C@H](O)[C@H]2O)C1(C)C", "activity change, negative = cytotoxicity": "4.22% (inactive)"},
      {"smiles": "NC(=O)c1cccc2[nH]c(-c3ccc(C4CCCN4)cc3F)nc12", "note": "(stereo not given)", "activity change, negative = cytotoxicity": "-6.51% (inactive)"},
      {"smiles": "COc1ccc(OC)c(-c2ccc(NC(=O)c3ccncc3F)cc2)c1", "activity change, negative = cytotoxicity": "-9.21% (inactive)"},
      {"smiles": "CC(C)(C)C1CCN(C(=O)n2ncc(C(O)(c3ccccc3)c3ccccc3)n2)CC1", "Potency": "20.6 µM (active)"},
      {"smiles": "C=CCNC1=C2C[C@@H](C)C[C@H](OC)[C@H](O)[C@@H](C)/C=C(\\C)[C@H](OC(N)=O)[C@@H](OC)/C=C\\C=C(/C)C(=O)NC(=CC1=O)C2=O", "Potency": "16.4 µM (active)"},
      {"smiles": "CC(=O)O[C@H]1C[C@@](O)(C(C)C)[C@@H]2[C@@H](OC(=O)c3ccc(O)cc3)CC(C)=CC[C@@]12C", "activity change, negative = cytotoxicity": "-19% [at 17.3 µM] (inactive)"},
      {"smiles": "CNCCN1CCC(c2cc(CN(C)C(=O)c3cccc(Oc4ccccc4)c3)ccn2)CC1", "outcome": "inactive [at 17.3 µM]"},
      {"smiles": "CC(=O)OC/C(=C/C(=O)O)CC[C@@H]1C(C=O)=CC[C@@H]2C(C)(C)CCC[C@@]12C", "activity change, negative = cytotoxicity": "-8.98% (inactive)"},
      {"smiles": "O=C(O)c1cccc(/C=C2/C[C@@H]3[C@@H](/C=C/[C@@H](O)C4CCCCC4)[C@H](O)C[C@@H]3O2)c1", "activity change, negative = cytotoxicity": "-6.44% (inactive)"},
      {"smiles": "CCC(CC)C(c1ccc(Nc2nc3ccccc3s2)cc1)n1cncn1", "note": "(stereo not given)", "Potency": "23.1 µM (active)"},
      {"smiles": "CCCC(Nc1nc(-c2ccc(NC(=O)NCC)c(OC)c2)ncc1C)c1cccnc1", "note": "(stereo not given)", "Potency": "1.16 µM (active)"},
      {"smiles": "COc1ccc([C@H]2OC[C@H]3O[C@@H](O[C@H]4[C@@H]2NC[C@@H]4O)[C@H](O)[C@H]3O)cc1", "Potency": "1.61 µM (active)"},
      {"smiles": "C[C@@H]1O[C@@H](O[C@H]2CC[C@@]3(C)C(CC[C@]4(C)C3CC=C3[C@@H]5CC(C)(C)CC[C@]5(C(=O)O[C@@H]5O[C@H](CO)[C@@H](O)[C@H](O)[C@H]5O)CC[C@]34C)[C@]2(C)CO)[C@H](O)[C@H](O[C@@H]2O[C@H](CO)[C@@H](O)[C@H](O)[C@H]2O)[C@H]1O", "note": "(stereo not given in full)", "activity change, negative = cytotoxicity": "3.4% [at 9.29 µM] (inactive)"},
      {"smiles": "CNC[C@@H]1CC[C@@H](N)[C@@H](O[C@H]2[C@H](O)[C@@H](O[C@H]3OC[C@](C)(O)[C@H](NC)[C@H]3O)[C@H](N)C[C@@H]2N)O1", "activity change, negative = cytotoxicity": "1.56% (inactive)"},
      {"smiles": "C[C@@H]1O[C@@H](O[C@H]2[C@@H](OC(=O)[C@]34CCC(C)(C)CC3C3=CCC5[C@@]6(C)C[C@H](O)[C@H](O[C@@H]7O[C@H](CO)[C@@H](O)[C@H](O)[C@H]7O[C@@H]7OC[C@@H](O)[C@H](O)[C@H]7O)[C@@](C)(C(=O)O)C6CC[C@@]5(C)[C@]3(C)CC4)OC[C@H](O)[C@@H]2O)[C@H](O)[C@H](O)[C@H]1O[C@@H]1OC[C@@H](O)[C@H](O)[C@H]1O", "note": "(stereo not given in full)", "outcome": "inactive [at 9.29 µM]"},
      {"smiles": "CN(C)Cc1ccccc1", "activity change, negative = cytotoxicity": "14.4% (inactive)"},
      {"smiles": "CC1(CO)CC(O)[C@]2(C(=O)O)CCC34CC3(C=CC3[C@]5(C)C(CC[C@]34C)C(C)(CO)[C@@H](O)[C@H](O)[C@@H]5O)C2C1", "note": "(stereo not given in full)", "outcome": "inactive [at 17.3 µM]"},
      {"smiles": "CC(C)n1cnc2c(-c3cnc(N)nc3)nc(N3CCOCC3)nc21", "Potency": "0.709 µM (active)"},
      {"smiles": "CC1(C)CCCC2(C)C1C(=O)C=C(C(=O)O)C2(O)C(=O)O", "note": "(stereo not given)", "activity change, negative = cytotoxicity": "-11.8% (inactive)"},
      {"smiles": "CC1(C)SCCN(S(=O)(=O)c2ccc(Oc3ccncc3)cc2)[C@H]1C(=O)NO", "activity change, negative = cytotoxicity": "-5.29% (inactive)"},
      {"smiles": "COc1cc(N2CCC(O)CC2)ccc1Nc1nc(Nc2ccccc2S(=O)(=O)C(C)C)c2[nH]cnc2n1", "activity change, negative = cytotoxicity": "-5.23% (inactive)"},
      {"smiles": "C=C1C(=O)O[C@@H]2/C=C(\\CO)CC/C=C(\\CO)[C@H](OC(C)=O)C(OC(=O)C(C)CC)C12", "note": "(stereo not given in full)", "outcome": "inactive [at 17.3 µM]"},
      {"smiles": "Cc1ccc(-c2cn3c4c(sc3n2)CCCC4)cc1", "activity change, negative = cytotoxicity": "-19% (inactive)"},
      {"smiles": "COC(=O)CC[C@@H](C)C1CCC2C3CCC4C[C@H](OC(C)=O)CCC4(C)C3C[C@H](O)C21C", "note": "(stereo not given in full)", "activity change, negative = cytotoxicity": "-7.52% (inactive)"},
      {"smiles": "C/C1=C/CCC2=CC(OC2=O)C(C)(C)/C=C/C1=O", "note": "(stereo not given)", "Potency": "3.26 µM (active)"},
      {"smiles": "C[C@@H](O[C@H]1OCCN(Cc2nn(P(=O)(O)O)c(=O)[nH]2)[C@H]1c1ccc(F)cc1)c1cc(C(F)(F)F)cc(C(F)(F)F)c1", "activity change, negative = cytotoxicity": "-6.43% [at 17.3 µM] (inactive)"},
      {"smiles": "Cc1cc(-c2cnc(N)c3c(-c4ccc5scnc5c4)csc23)n(C)n1", "Potency": "8.2 µM (active)"},
      {"smiles": "CN(C)CCn1cc(-c2ccc(F)cc2)c(-n2cccc2)n1", "activity change, negative = cytotoxicity": "-13.3% (inactive)"},
      {"smiles": "Fc1ccc(-c2nc(-c3ccccc3F)[nH]c2-c2ccncc2)cc1", "activity change, negative = cytotoxicity": "-3.18% (inactive)"},
      {"smiles": "C/C(=C/C=C\\C=C\\Cc1cnco1)[C@@H](O)C(C)(C)C(N)=O", "activity change, negative = cytotoxicity": "-21.1% (inactive)"},
      {"smiles": "C[C@@H]1CC[C@@]23CC[C@]4(C)[C@@](C=CC5[C@@]6(C)CC[C@H](O)C(C)(C)C6CC[C@]54C)(OC2=O)C3[C@H]1C", "note": "(stereo not given in full)", "activity change, negative = cytotoxicity": "-9.08% [at 17.3 µM] (inactive)"},
      {"smiles": "COc1cc(C#N)ccc1S(=O)(=O)Nc1ccc2c(c1)cc(C)c(=O)n2C", "activity change, negative = cytotoxicity": "-18.2% (inactive)"},
      {"smiles": "CCC(C)C(=O)O[C@H]1[C@H](O)[C@@]2(COC(C)=O)C(CC1(C)C)C1=CCC3[C@@]4(C)CC[C@H](O[C@@H]5O[C@H](C(=O)O)[C@@H](O)[C@H](O)[C@H]5O)[C@@](C)(CO)C4CC[C@@]3(C)[C@]1(C)C[C@@H]2O", "note": "(stereo not given in full)", "activity change, negative = cytotoxicity": "-11.3% [at 9.29 µM] (inactive)"},
      {"smiles": "NC(=O)N1CCC(CC(=O)N2CCC(C3c4ncc(Br)cc4CCc4cc(Cl)cc(Br)c43)CC2)CC1", "note": "(stereo not given)", "Potency": "18.4 µM (active)"},
      {"smiles": "C[C@H]1CC[C@@]2(OC1)O[C@H]1CC3[C@@H]4CC[C@@H]5C[C@@H](O[C@@H]6O[C@H](CO)[C@@H](O[C@@H]7O[C@@H](C)[C@H](O)[C@@H](O)[C@H]7O)[C@H](O)[C@H]6O[C@@H]6O[C@H](CO)[C@@H](O)[C@H](O)[C@H]6O)CC[C@]5(C)C4CC[C@]3(C)[C@H]1[C@@H]2C", "note": "(stereo not given in full)", "outcome": "inactive [at 9.29 µM]"},
      {"smiles": "O=S(=O)(NCc1cccc2ccccc12)c1cc(Cl)c(Oc2cccc(N3CCNCC3)c2)s1", "Potency": "16.4 µM (active)"},
      {"smiles": "COc1cc2c(Nc3cc(F)c(Cl)c(Cl)c3)ncnc2cc1OCC1CCCN(C)CCC1", "Potency": "16.4 µM (active)"},
      {"smiles": "CC1(C)OC[C@H](NC(=O)Nc2ccc(Br)cc2Br)[C@H](c2ccccc2)O1", "activity change, negative = cytotoxicity": "-22.9% (inactive)"}
    ]}
  ]
}
